Pol eta inh: DNA polymerase eta (human) inhibition; 1.2% of 390,000 active; AID 588591; Potency, µM (doses to about 114 µM), without a hit: at the highest dose activity change, negative = inhibition, most hits filed as inhibitors; recombinant Pol eta, fluorescent DNA replication assay; also: potency is read from the fitted curve at half-maximal effect; % is scaled to controls: 0 for no effect and ±100 for the full control effect
Target sequence (Q9Y253 whole entry, looked up): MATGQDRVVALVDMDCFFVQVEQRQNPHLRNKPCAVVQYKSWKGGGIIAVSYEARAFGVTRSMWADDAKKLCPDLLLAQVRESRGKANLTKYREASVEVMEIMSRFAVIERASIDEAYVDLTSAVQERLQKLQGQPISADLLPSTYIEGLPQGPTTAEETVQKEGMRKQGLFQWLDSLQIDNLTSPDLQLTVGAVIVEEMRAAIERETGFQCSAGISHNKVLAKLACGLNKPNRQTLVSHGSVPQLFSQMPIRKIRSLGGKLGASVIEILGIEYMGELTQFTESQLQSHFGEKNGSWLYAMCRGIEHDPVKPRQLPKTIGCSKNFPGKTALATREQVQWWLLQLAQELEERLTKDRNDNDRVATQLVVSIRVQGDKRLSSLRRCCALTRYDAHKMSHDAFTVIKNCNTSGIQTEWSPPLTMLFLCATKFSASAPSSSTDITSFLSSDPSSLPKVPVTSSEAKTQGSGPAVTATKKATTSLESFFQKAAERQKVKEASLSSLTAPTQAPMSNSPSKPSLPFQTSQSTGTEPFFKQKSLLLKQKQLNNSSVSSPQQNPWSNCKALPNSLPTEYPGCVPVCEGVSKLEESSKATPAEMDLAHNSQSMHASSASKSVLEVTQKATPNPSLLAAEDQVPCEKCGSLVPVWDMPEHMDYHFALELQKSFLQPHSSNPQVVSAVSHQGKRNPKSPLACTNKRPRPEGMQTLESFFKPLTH
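Pol eta at 10 nM preincubated with compounds 15 min at room temperature; reaction started with fluorescent substrate (50 nM final) and read kinetically at 0 and 10 min.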
POLK inh: blocks human DNA polymerase kappa activity | Q9UBT6 | purified Pol kappa, fluorescent DNA synthesis assay, 10 min | Potency, µM (titrated, usually from 107 µM), for inactives: at the top dose activity, negative = inhibition, hits mostly inhibitors | 0.53% of 400,000 active; also: potency is read from the fitted curve at half-maximal effect; % is scaled to controls: 0 for no effect and ±100 for the full control effect
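Kinetic fluorescence readout at 0 and 10 min followed reaction start with substrate at 50 nM final. Beforehand, enzyme (10 nM Pol kappa) stood 15 min with compound at room temperature; buffer-only wells were negative controls.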
POLI inh: inhibitors of human DNA polymerase iota. Potency, µM (doses to about 115 µM), for the others: at the highest dose activity, negative = inhibition, hits mostly inhibitors. 1% of 390,000 active. Pol iota fluorescent replication assay, 10 min; also: potency is read from the fitted curve at half-maximal effect
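Pol iota at 10 nM preincubated 15 min with compounds at room temperature; reaction started with fluorescent substrate, 50 nM final. Fluorescence read kinetically at 0 and 10 min; buffer-only wells as negative control.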
WRN inhibitor: inhibitors of human WRN helicase; AID 651768; WRN helicase unwinding, fluorescent forked duplex, kinetic; Potency, µM (top dose mostly 114 µM), for inactives: top-dose activity change, negative = inhibition, actives largely listed as inhibitors; 0.46% of 360,000 active; Q14191; also: potency is read from the fitted curve at half-maximal effect; % is scaled to controls: 0 for no effect and ±100 for the full control effect; nearly all actives have a fitted effect of over 55% in size
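Fluorescence dequenching readout, ex 525 nm/em 598 nm, kinetic mode: forked duplex DNA (100 nM final) with adjacent fluorophore and quencher unwound by WRN (20 nM final) with 2 mM ATP. Compound preincubation 15 min, room temperature.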
POLB inh: inhibitors of human DNA polymerase beta. P06746. Pol beta primer extension/strand displacement, fluorescence kinetic. Potency, µM (highest dose often 114 µM), inactives show at the highest dose activity change, negative = inhibition, usual class: inhibitors. 1.3% of 340,000 active; also: potency is read from the fitted curve at half-maximal effect; % is scaled to controls: 0 for no effect and ±100 for the full control effect
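Preincubation: enzyme (10 nM) with compound, 15 min, RT. Reaction: substrate added to 50 nM final. Reads: 0 and 10 min. Analysis: normalized, Hill fit.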
PI5P4Ka inh: blocks human PI5P4K alpha kinase activity | max response, % | P48426 | 1.2% of 330,000 active | PI5P4Kalpha enzyme, ADP-Glo luminescence, 60 min; active compounds read low; active = max response of -50% or lower; inconclusive = between -30% and -50%; inactive = -30% or higher; also: value at the top dose of about 77 µM; % is scaled to controls: 0 for no effect and ±100 for the full control effect
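Compounds were pin-transferred onto PI5P4Kalpha and substrate in HEPES pH 7.4 buffer with EGTA, CHAPS and 5% DMSO. ATP (5 microM final) started the reaction, which ran 60 minutes at room temperature before ADP-Glo detection.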
* = called active by the depositor; ? = inconclusive; . = not tested or not shown; [ ] = remark or other dose. In the library only some 2.8% were active in any assay of this set; here they are far more common. Unless noted, calls follow the shape of the dose curve; as a rule, active = well fitted curve in the direction sought with a large enough effect; inconclusive = small, poorly fitted or top-dose-only effect, or another doubt; inactive = no such curve, though single readings can be large; an effect the other way counts as inactive or inconclusive.

SMILES	Pol eta inh	POLK inh	POLI inh	WRN inhibitor	POLB inh	PI5P4Ka inh
N#Cc1c(-c2ccccc2)[nH]c(=S)[nH]c1=O	3%	-4%	0%	-6%	-9%	-62*
CCOC(=O)c1ccc(NC(=O)CSc2nc3sc(C(=O)O)c(C)c3c(=O)[nH]2)cc1	-10%	-28%	9%	-20%	9%	-81*
CN(Cc1ccccc1)c1ccc(N2C(=O)CCCC2=O)cc1[N+](=O)[O-]	-8%	3%	15%	-11%	-25%	-8
Cc1ccccc1N1C(S)=C(C#N)C(=O)NC1c1cccs1 (centres undefined)	?	-11%	?	-14%	6%	-29
N#C/C(=C\c1ccccc1OCc1ccc(C(=O)O)cc1)C(=O)Nc1ccc(O)cc1	?	-3%	?	-21%[57.1 µM]	24%	-4
Cc1ccc(C)c(S(=O)(=O)Nc2ccccc2C(=O)Nc2ccc(S(=O)(=O)Nc3ncccn3)cc2)c1	?	-8%	-2%	-26%[57.1 µM]	16%	-15
CN(C)c1ccc(/C=C/c2ccnc3c2ccc2ccccc23)cc1	.	-6%	31%	.	.	.
NC(=O)COc1ccc2cc(-c3ccc(F)cc3)c(=O)oc2c1	-27%	-7%	-3%	1%	25µM*	-1
Cc1ccc(N(C)S(=O)(=O)c2ccc(-c3coc(C)n3)cc2)cc1	-15%	-9%[60.1 µM]	16%	.	3%	.
NC(=O)c1sc2nc3c(c(-c4ccco4)c2c1N)CCCC3	-7%	-2%	54%	-16%	18%	8
CCOCCCNC(=O)/C(C#N)=C/c1cc(Br)c(O)c(Br)c1	3%	2%	?	-1%	5%	-101*
Cc1ccc(S(=O)(=O)Nc2cc(=O)[nH]c(SCC(=O)Nc3cccc(C(F)(F)F)c3)n2)cc1	-4%	-2%	125%	5%	58%	-1
COC(=O)c1ccc2c(c1)sc(=NC(=O)CCS(=O)(=O)c1ccccc1)n2C	-14%	-2%	16%	-6%	.	-8
CCOC(=O)C1CCN(c2cc3c(cc2NC(=O)c2ccc(OC)c(OC)c2)n(C)c(=O)n3C)CC1	50µM*	-8%	30%	-15%[11.6 µM]	61%	0
Cc1ccc(-n2c3nc(=O)[nH]c(=O)c-3cc3cc([N+](=O)[O-])ccc32)cc1	45µM*	-4%	?	?	49%	-12
CN1CCN(C(=O)CN(c2ccccc2)S(=O)(=O)N(C)C)CC1	-11%	-17%	47%	11%	5%	1
Cc1ccc(NC2=Nc3ccccc3N3C2=Nc2c(c(C)nn2-c2ccccc2)C3c2ccc(O)c(O)c2)cc1 (centres undefined)	9%	-9%	4%	-18%	28%	-75*
Cc1nc2ccccn2c1C(=O)N/N=C/c1ccccc1Cl	-16%	-2%	172%	-3%	17%	4
COc1ccc(CCNC(=O)Cn2cc(C(=O)c3ccccc3)c(=O)c3ccc(C)nc32)cc1OC	-13%	-1%	-21%	.	-22%	.
Cc1cc(SCC(=O)Nc2ccc(F)cc2F)nc(=O)[nH]1	?	-12%[60.1 µM]	?	.	16µM*	.
CCOC(=O)Cc1csc(SCC(=O)Nc2oc(C)c3c(C)n[nH]c(=O)c23)n1	2%	-10%	44%	3%	.	-1
COc1cc(NS(=O)(=O)c2ccc(NC(=S)NC(=O)/C=C/c3ccc(F)cc3)cc2)ncn1	-13%	-21%	11%	-8%	15%	7
O=c1[nH]c2ccc(S(=O)(=O)Nc3cc(Cl)ccc3O)cc2o1	89µM*	?	?	.	?	.
C=CCc1ccc(OCc2ccc(C(=O)O)o2)c(OC)c1	28µM*	-15%	?	-4%[11.6 µM]	-3%	1
Cc1ccc(S(=O)(=O)c2ncccc2[N+](=O)[O-])cc1	5%	16%	24%	50µM*	0%	-1
SMILES	Pol eta inh	POLK inh	POLI inh	WRN inhibitor	POLB inh	PI5P4Ka inh
OCc1ccccc1N=c1ssnc1Cl	.	.	.	.	20%	.
COc1ccc(/C=N/NC(=O)c2cc(-c3cccn3C)n[nH]2)cc1OC	?	?	?	-7%[11.6 µM]	8.9µM*	-8
O=C(Nc1ccc2nc(SCC(=O)N3CCCC3)sc2c1)c1cccc(Br)c1	-18%	0%	25%	.	-5%	.
CCOc1ccc(NC(=O)CSc2nnc(CNC(=O)c3ccco3)o2)cc1	6%	0%[60.1 µM]	5%	9%	1%	-1
CCOC(=O)c1nn(-c2ccccc2)c(=O)c2c(N)scc12	?	-1%	?	?	-8%	-61*
Cc1cc(C)c2c(=O)cc(C(=O)Nc3ccc(S(=O)(=O)Nc4onc(C)c4C)cc3)oc2c1	-30%	-31%	-18%	.	3%	.
Cc1cc(=O)oc2cc(NC(=S)NNC(=O)c3c(Cl)cnn3C)ccc12	-16%	-6%	0%	?	14%	-53*
CC1(C)Cc2c(c(-c3ccco3)[nH]c(=O)c2C#N)CS1	?	-32%	28µM*	-25%	28µM*	-16
CC(C)n1c(O)c(/C=C2\C=NN=C2c2ccccc2)sc1=S	1%	-8%	-22%	-4%	-1%	0
CC1=C(C(=O)OCc2ccccc2)C(c2cccc3ccccc23)NC(=O)N1CCCC(=O)O (centres undefined)	-6%	-7%	?	1%	.	-86*
O=C(CSc1nc2ccccc2c(=O)n1Cc1ccccc1)NCc1ccco1	-5%	0%	1%	3%	7%	.
CCNC(=O)COc1ccc(/C=N/NC(=O)c2cccnc2)cc1OC	1%	0%	-1%	-1%	45%	-5
O=C(N/N=C\c1cccc([N+](=O)[O-])c1O)C1COc2ccccc2O1 (centres undefined)	-8%	-11%	?	-11%	5%	-69*
COc1cc(/C=C(\C#N)c2nc3ccccc3[nH]2)ccc1OCc1cccc(C(F)(F)F)c1	.	-6%	?	.	3.5µM*	.
CCCCN(C(=O)COC(=O)COc1c(C)cc(C)cc1C)c1c(N)n(CCC)c(=O)[nH]c1=O	-22%	-5%	29%	-2%	.	-2
O=C(O)/C(=C\c1cccc(O)c1)c1ccc(S(=O)(=O)N2CCCC2)s1	35µM*	?	?	-4%[11.6 µM]	.	?
CCC1CCC(C(=O)NC(C(=O)NCCN2CCOCC2)C(C)C)CC1 (centres undefined)	1%	-7%	20%	-2%	40%	0
O=C(O)c1cccc(S(=O)(=O)Nc2ccccc2C(=O)NCCc2ccccc2)c1	4%	-18%	9%	-7%	2%	0
C=CC#CC[N+]1(CC#Cc2ccccc2)CCOCC1	35µM*	?	?	22µM*	4%	-82*
COc1cccc(N2CC(C(=O)Nc3nnc(SCCC4OCCO4)s3)CC2=O)c1 (centres undefined)	45µM*	-19%	?	7%[11.6 µM]	-10%	?
Cc1cc(C(=O)COC(=O)c2cc(O)c3ccccc3c2O)c(C)n1CC1CCCO1 (centres undefined)	-26%	-17%	53%	?	45µM*	?
CC(=O)Nc1ccc(NC(=O)CCc2ccc(C)o2)cc1	-18%	8%	19%	-1%	26%	2

Screening data deposited in PubChem by National Center for Advancing Translational Sciences (NCATS).
